# From PubChem
# ALR H2O2 inh: blocks human ALR sulfhydryl oxidase activity; P55789; purified ALR, DTT oxidation, H2O2 HRP-luminol luminescence; inhibition, % (concentration not given with the values); actives 3.8% (n = 290,000); AID 485317;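 active means mean replicate inhibition above about 79%, with every replicate also reaching it, limit read from the data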
# Target sequence (P55789 whole entry, looked up): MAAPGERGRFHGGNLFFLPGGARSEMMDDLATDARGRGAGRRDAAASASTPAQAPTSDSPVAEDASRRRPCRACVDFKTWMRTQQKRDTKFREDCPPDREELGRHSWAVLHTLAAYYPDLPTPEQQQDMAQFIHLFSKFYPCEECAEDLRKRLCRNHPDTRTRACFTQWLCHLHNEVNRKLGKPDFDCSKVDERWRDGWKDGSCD
# SMARCA2 act: activators of SMARCA2 function | MG213 cells, MMTV-luciferase reporter, dexamethasone, overnight | activation, % at 9.1 µM | actives 1% (n = 370,000) | AID 652017; in the data active means activation above about 7.8%
# Exocytosis inh: lytic granule exocytosis inhibition; actives 0.66% (n = 360,000); inhibition, % at 10 µM; TALL-104 LAMP-1 surface exposure, flow cytometry; cells stimulated with thapsigargin and PMA; AID 651702;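 active means inhibition above about 55%, limit read from the data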
# JMJD2C inh: human JMJD2C demethylase inhibition; Q9H3R0; GST-JMJD2C(1-420) H3K9me3 demethylation, DELFIA europium; inhibition, % at 2.35 µM; actives 0.069% (n = 330,000);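 active means more than half of a compound's replicate wells show inhibition beyond 50%, single wells judged on their own value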;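 further: signal counts dimethyl H3K9 product captured on neutravidin plate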
# Target sequence (Q9H3R0 1-420 limits assumed): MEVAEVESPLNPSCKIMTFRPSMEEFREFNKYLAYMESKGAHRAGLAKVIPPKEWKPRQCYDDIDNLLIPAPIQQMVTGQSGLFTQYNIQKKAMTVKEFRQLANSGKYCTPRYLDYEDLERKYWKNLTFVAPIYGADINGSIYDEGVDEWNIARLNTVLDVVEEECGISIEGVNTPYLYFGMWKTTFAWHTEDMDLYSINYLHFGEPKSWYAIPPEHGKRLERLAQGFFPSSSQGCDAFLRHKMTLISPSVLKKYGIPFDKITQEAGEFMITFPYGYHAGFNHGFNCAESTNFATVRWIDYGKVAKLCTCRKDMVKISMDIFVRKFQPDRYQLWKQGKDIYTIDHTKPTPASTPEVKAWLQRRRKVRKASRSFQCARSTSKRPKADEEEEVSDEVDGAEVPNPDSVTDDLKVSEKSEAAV
# PfM18AAP inh: blocks P. falciparum M18 aspartyl aminopeptidase; inhibition, % at 7.35 µM; actives 1.2% (n = 290,000); AID 1822; recombinant PfM18AAP, H-Glu-NHMec fluorogenic cleavage;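 active means inhibition above the campaign mean inhibition over all tested compounds plus 3 SD, cut at about 28% in these data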
# beta cell repl: MIN6 beta-cell proliferation induction; MIN6 cells proliferation, ATPlite luminescence, 48 h; cells starved in 0.2% serum; 100% = growth in 10% serum; proliferation, % at 10 µM; actives 0.29% (n = 330,000); AID 2380;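 active means compounds whose signal lies at least 3.5 SD above the mean of all wells on their plate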
# Hits are given with their value; - = inactive; . = no result given. Shown are actives, neighbours in structure and some others; about 5.4% of the full set was active somewhere.
SMILES,ALR H2O2 inh,SMARCA2 act,Exocytosis inh,JMJD2C inh,PfM18AAP inh,beta cell repl
COC(=O)C1=C(C)N(C)C(=NCc2cccc(C(F)(F)F)c2)NC1c1ccc(Cl)cc1 (configuration not stated),.,-,.,.,.,.
COc1ccc(NCC(=O)N/N=C/C2CCCCC2)cc1,92.1,-,-,-,-,-
Cc1ccc(NC(=O)CSc2ncc3ccccn23)cc1,99.2,-,-,-,-,-
CC(=O)c1ccc(O)c(CSc2nncn2C)c1,-,-,-,-,-,-
CCOC(=O)COn1c(=O)c(=O)n(O)c2ccccc21,100,-,-,-,-,-
Cc1ccc(NC(=O)CCNC(=O)c2ccco2)cc1,-,-,-,-,-,-
Cn1c(=O)n(C)c2cc(S(=O)(=O)Nc3cc(Cl)ccc3O)ccc21,98,-,-,-,-,-
O=C(COc1ccc(Cl)cc1)NNC(=O)CSc1nncs1,-,-,-,-,29,-
COc1ccccc1-c1cc(-c2ccc(O)cc2)nc(N)c1C#N,96,-,-,-,-,-
COc1ccc(CCNC(=O)c2cc3c(=O)n4cccc(C)c4nc3n(Cc3ccco3)c2=N)cc1OC,76,-,-,-,-,-
CC(C)CNC(=O)C(=O)N/N=C/c1cccs1,82,-,-,-,-,-
COc1ccccc1C(=O)NC(C)C(c1cccs1)N1CCOCC1 (configuration not stated),-,-,-,-,-,-
COc1cccc(C(=O)n2ccc3ccc(-c4ccc5ccn(Cc6ccccc6)c5c4)cc32)c1,.,-,.,.,.,.
CCOc1ccc(S(=O)(=O)N2CCC(C(=O)Nc3cccc(NC(C)=O)c3)CC2)cc1,-,-,-,-,-,-
c1ccc(-n2cnc3cc(NCc4ccncc4)ccc32)cc1,99,-,-,-,-,-
Cc1[nH]c2ccccc2c1CCNC(=O)CCC(=O)c1ccccc1,95,-,-,-,-,-
CC1(C)CC[C@]2(C(=O)O)CC[C@]3(C)C(=CCC4[C@@]5(C)CC[C@H](O)C(C)(C)C5CC[C@]43C)C2C1 (some centres not stated),-,-,56,-,-,.
O=C(CN1C(=O)NC2(CCCC2)C1=O)Nc1ccccc1N1CCCC1,99,-,-,-,-,-
CCOC(=O)C1CCCN(Cc2nc3ccc([N+](=O)[O-])cc3c(=O)n2-c2ccc(OC)cc2OC)C1 (configuration not stated),-,-,-,-,-,-
COCc1cc(Sc2ccc(Br)cc2)nc(-c2ccccc2)n1,99,-,-,-,-,-
CN1C(=O)c2cc(NS(=O)(=O)c3cccc(F)c3)ccc2OC[C@@H]2O[C@H](CC(=O)O)CC[C@H]21,.,-,.,.,.,.
COc1ccc(/C=N/NC(=O)c2nn(C)cc2Br)cc1CSCc1ccco1,98,-,-,-,-,-
CN(C)c1ccc(CN(C(=O)c2ccccc2Br)C2CCS(=O)(=O)C2)cc1 (configuration not stated),96,-,-,-,-,-
CC(=O)NS(=O)(=O)c1ccc(NC(=O)c2ccc3c(c2)C(=O)N(CCC(C)C)C3=O)cc1,91.7,-,-,-,-,-
CN1C(=O)C(CC(=O)O)S/C1=N\N=C\c1ccc(O)cc1O (configuration not stated),85,-,-,-,-,-
SMILES,ALR H2O2 inh,SMARCA2 act,Exocytosis inh,JMJD2C inh,PfM18AAP inh,beta cell repl
CN(C(=O)COc1ccccc1C(=O)NCCOc1ccccc1)c1ccccc1,-,-,67,-,-,-
CS(=O)(=O)Nc1cccc(NC(=O)C2Cc3c(-c4ccccc4)ccnc3O2)c1 (configuration not stated),.,-,-,.,.,.
c1ccc2c(Nc3ccc4c(c3)OCCO4)c3c(nc2c1)CCCC3,90,-,-,-,-,-
N#CNC(=Nc1cccc(C(F)(F)F)c1)SCc1ccc(C(=O)O)cc1,99,-,-,-,-,-
COc1ccc(N2CCN(C(=O)C3CCN(S(=O)(=O)c4cccs4)CC3)CC2)cc1,-,-,-,-,-,-
COc1ccc(/C=C2\C(=N)N3N=C(CC(=O)N4CCCCC4)SC3=NC2=O)cc1,80,-,-,-,-,-
O=C(/C=C(\Nc1cccc(Cl)c1F)c1ccccc1)c1ccccc1,.,-,.,.,.,.
COc1ccc(CNCC#Cc2ccc(C)cc2)c(OC)c1,.,-,.,.,.,.
CC(C)c1nc(SCC(=O)Nc2ccc(N3CCOCC3)cc2)c2ccccc2n1,98.7,-,-,-,-,-
Cc1nc(-c2ccc(S(=O)(=O)N3CCCCCC3)cc2)cs1,-,-,-,-,-,-
CCCCNC(=O)NCC1CCN(Cc2ccc(OC)cc2)CC1,.,-,.,.,.,.
C#CCNC(=O)C[C@H]1C[C@@]2(C(=O)OC)C(=C[C@H](C(C)C)O[C@@H]2C2CC2)N(Cc2cccc3ccccc23)C1=O,.,-,.,.,.,.
O=C(C1CCCN1S(=O)(=O)c1ccc([N+](=O)[O-])cc1)N1CCc2ccccc2C1 (configuration not stated),.,-,.,.,.,.
COC(=O)C1CN(Cc2ccc(OC)cc2)CCS(=O)(=O)N1Cc1ccc(F)cc1 (configuration not stated),.,-,.,.,.,.
O=C(CN1C(=O)NC2(CCCC2)C1=O)Nc1cc(Cl)ccc1N1CCCC1,87,-,-,-,-,-
CC(C)Oc1ccc(CSC(=N)N)cc1,98,-,-,-,-,-
COC(=O)[C@]12CCCCC=C1N(Cc1ccc(OC)cc1)C(=O)[C@@H]2CC(=O)N1CCN(C(=O)C2CC2)CC1,.,-,.,.,.,.
COc1ccc(NC(=O)N(C)C[C@H]2Oc3c(NS(=O)(=O)c4cn(C)cn4)cccc3C(=O)N([C@H](C)CO)C[C@@H]2C)cc1,.,-,-,57.9,.,-
COc1ccc(NC(=O)CSc2nnc(-c3cccnc3)o2)c(OC)c1,98,-,-,-,.,-
N#Cc1ccsc1NC(=O)CN1CCN(c2ccccc2O)CC1,99.1,-,-,-,-,-
Cc1[nH]n(C2=NCCS2)c(=O)c1N=Nc1ccccc1,92,-,-,-,-,-
COc1cccc(=O)c2c(C)n(-c3ccc(C(=O)O)cc3)c(C)c12,-,-,-,-,-,-
COc1ccccc1Cc1c(-c2cccc(Br)c2)nc2ccc(C)cn12,.,-,.,.,.,.
C[C@H]1CCC[C@@H](O)CC(=O)c2c(O)cc(O)cc2CC(=O)O1,.,-,.,.,.,.
Cc1cc(C)n2nc(C(=O)N3CCCC(Nc4ccc(C(C)C)cc4)C3)cc2n1 (configuration not stated),97,-,-,-,-,-
C[C@H](CO)N1C[C@H](C)[C@H](CN(C)C(=O)NC2CCCCC2)OCc2cnnn2CCCC1=O,.,-,.,.,.,.
Cc1ccccc1C(=O)Nc1ccc(S(=O)(=O)Nc2onc(C)c2C)cc1,-,-,-,-,-,-
Cc1ccc(S(=O)(=O)NCCCc2ccc3c(c2)[C@]2(CCC[C@@H](OCc4ccccc4)[C@@H]2NC(=O)CCc2ccccc2)C(=O)N3Cc2ccccc2)cc1,.,-,.,.,.,.
CC1C/C(=N\NC(=S)NCc2ccccc2)CC(C)(C)C1 (configuration not stated),-,-,-,-,-,-
Cc1ccc(NC2CCCN(C(=O)c3ccccc3N3CCOCC3)C2)cc1C (configuration not stated),99,-,-,-,-,-
